We go through five molecules from PubChem BioAssay (NCATS).

Results filed as inconclusive are left out. Calls of active or inactive are those of the source. Calls follow the shape of the dose curve; as a rule, active = well fitted curve in the direction sought with a large enough effect; inconclusive = small, poorly fitted or top-dose-only effect, or another doubt; inactive = no such curve, though single readings can be large; an effect the other way counts as inactive or inconclusive.

The nature of assay [1]: NCATS anti-infectives library activity on HEK293 viability as a counter-qHTS vs the C. elegans viability qHTS (AID 1745854).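 Also: HEK293 cells exposed to compounds for 24 hr before the viability read; % is scaled to controls: 0 for no effect and ±100 for the full control effect.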 The method, boiled down: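 Counter-screen for cytotoxicity: HEK293, 24 hr, 37C, compounds up to 41.7 uM final (a dilution series, 1:5). Readout CellTiter-Glo luminescence, 10 min RT. Digitonin control, 83.3 uM final.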
Assay [2] can be described thus: Primary qHTS for inhibitors of nuclear receptor binding SET domain protein 2 (NSD2) in an isogenic RCH-ACV NSD2 p.E1099K mutant (9B) (AID 1645876; also: nearly all actives have a fitted effect of over 70% in size; also: potency is read from the fitted curve at half-maximal effect). (In qHTS, concentration-response curves come from the screen itself.)
Assay [3] in a line: Primary qHTS for inhibitors of nuclear receptor binding SET domain protein 2 (NSD2) in an RCH-ACV wild type WT cells (2C) (AID 1645877). Also: % is scaled to controls: 0 for no effect and ±100 for the full control effect; nearly all actives have a fitted effect of over 70% in size.
In assay [4] the target is Catechol O-methyltransferase (Homo sapiens) (UniProt P21964). Nature of the assay: Confirmatory Screen for Target Class Profiling of Small Molecule Inhibitors of Methyltransferases (AID 1745852). As to activity change, negative = inhibition: % is scaled to controls: 0 for no effect and ±100 for the full control effect. The note with it: MTase-Glo luminescence, SAH detection, recombinant enzyme; measured here: COMT max response; stronger effect = lower value.
Assay [5] concerns the target Guanidinoacetate N-methyltransferase (Homo sapiens) (UniProt Q14353). Described as above. Conditions: MTase-Glo luminescence, SAH detection, recombinant enzyme; at 57.3 µM (top of the series).
Assay [6] concerns the target Nicotinamide N-methyltransferase (Homo sapiens) (UniProt P40261). The assay is described as above. Conditions: MTase-Glo luminescence, SAH detection, recombinant enzyme; measured here: NNMT max response; stronger effect = lower value.
In assay [7] the target is Phenylethanolamine N-methyltransferase (Homo sapiens) (UniProt P11086). The description is as above. Conditions: MTase-Glo luminescence, SAH detection, recombinant enzyme; measured here: PNMT max response; stronger effect = lower value.
Phenylethanolamine N-methyltransferase (Homo sapiens), sequence (P11086 whole entry, looked up): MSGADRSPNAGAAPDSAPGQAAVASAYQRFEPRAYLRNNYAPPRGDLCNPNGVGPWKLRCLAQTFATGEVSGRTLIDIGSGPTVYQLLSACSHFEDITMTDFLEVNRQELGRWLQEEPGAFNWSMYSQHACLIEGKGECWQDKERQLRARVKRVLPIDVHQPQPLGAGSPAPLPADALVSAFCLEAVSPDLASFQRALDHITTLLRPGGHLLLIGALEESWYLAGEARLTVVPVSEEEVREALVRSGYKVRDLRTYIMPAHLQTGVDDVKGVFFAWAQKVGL

Nicotinamide N-methyltransferase (Homo sapiens), sequence (P40261 whole entry, looked up): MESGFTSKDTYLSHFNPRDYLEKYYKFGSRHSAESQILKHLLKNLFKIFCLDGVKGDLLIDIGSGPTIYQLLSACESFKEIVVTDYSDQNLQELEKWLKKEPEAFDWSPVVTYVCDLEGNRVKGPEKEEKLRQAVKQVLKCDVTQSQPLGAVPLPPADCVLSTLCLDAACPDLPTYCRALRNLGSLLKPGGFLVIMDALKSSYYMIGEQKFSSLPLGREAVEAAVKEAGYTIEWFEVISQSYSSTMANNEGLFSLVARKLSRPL
Catechol O-methyltransferase (Homo sapiens), sequence (P21964 whole entry, looked up): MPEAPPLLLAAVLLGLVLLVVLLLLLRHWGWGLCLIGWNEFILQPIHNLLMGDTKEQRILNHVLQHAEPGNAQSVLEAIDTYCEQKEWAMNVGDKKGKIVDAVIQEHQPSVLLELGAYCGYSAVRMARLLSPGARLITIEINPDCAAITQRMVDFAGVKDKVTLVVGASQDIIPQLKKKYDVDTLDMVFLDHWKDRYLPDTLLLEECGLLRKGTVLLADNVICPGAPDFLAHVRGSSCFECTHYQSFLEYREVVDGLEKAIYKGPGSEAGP

Consider `CC[C@@H]([C@H](C)O)n1ncn(-c2ccc(N3CCN(c4ccc(OC[C@@H]5CO[C@@](Cn6cncn6)(c6ccc(F)cc6F)C5)cc4)CC3)cc2)c1=O`, for which the Potency result in assay [1] is “inactive”.

As for `C=CC[N+]1([C@H]2C[C@H]3[C@@H]4CC[C@H]5C[C@H](OC(C)=O)[C@@H](N6CCCCC6)C[C@]5(C)[C@H]4CC[C@]3(C)[C@H]2OC(=O)CC)CCCCC1`, the Potency entry in assay [2] and in assay [3] was “inactive” in each case. The figures for the activity in assay [4], in assay [6] and in assay [7] were -2.74%, -7.38% and -11.5%, respectively. The activity change, negative = inhibition in assay [5] was found to be 0%.

`C[C@@H](O[C@H]1OCCN(Cc2n[nH]c(=O)[nH]2)[C@H]1c1ccc(F)cc1)c1cc(C(F)(F)F)cc(C(F)(F)F)c1`: the Potency entry in assay [1] was “inactive”.

With `CCN1C(=O)c2ccccc2C1Nc1ccc(OCCN2CCCCC2)cc1` (stereo not drawn), in assay [2], the Potency entry is “inactive”. For the same molecule, the activity is -0.796% in assay [4], 1.49% in assay [6] and 0.197% in assay [7]. Moreover, in assay [5], the activity change, negative = inhibition was 1.78%.

For `O=C1NC2CCCCN2C12CCN(CCCN1c3ccccc3CCc3ccc(Cl)cc31)CC2` (stereo not drawn), the Potency in assay [2] is 18.3 µM (active). Further, the activity was -2.76% in assay [4], -29.7% in assay [6] and -1.01% in assay [7]. Besides, the activity change, negative = inhibition in assay [5] was 1.64%.
